Laboratory results: PubChem BioAssay (Tox21)
“And” between values parts separate entries of the source, which are not always exact repeats. Identical values can stand only once. Inconclusive results are not listed. The source made the active and inactive calls. Calls follow the shape of the dose curve; as a rule, active = well fitted cell-killing curve with a large enough effect in the repeat runs; inconclusive = weak or mixed curves; inactive = flat fitted curve, though single readings scatter.

experiment: qHTS assay to identify small molecule antagonists of the estrogen related receptor (ERR) signaling pathway from Tox21 library - cell viability counter screen (AID 1224834); settings: ERR reporter cells viability, CellTiter-Fluor, 17.5 h; series mostly up to 92.4 µM; viability change, negative = cytotoxic: at the top concentration; also: nearly all actives have a fitted effect of over 30% in size
From the text: National Center for Advancing Translational Sciences [NCATS]
NIH Chemical Genomics Center [NCGC]
U.S. Environmental Protection Agency [EPA]
National Institutes of Environmental Health Sciences [NIEHS]
National Toxicology Program [NTP]
U.S. Food and Drug Administration [FDA]
Estrogen related receptors (ERRs), the first orphan nuclear receptors discovered, play an important role in the control of cellular energy metabolism. ERRs are required for high-energy production in response to the environmental challenges. ERR-alpha was also identified as an adverse marker for breast cancer progression; ERR-alpha-positive tumors have a poor prognosis. To screen and to identify environmental compounds that perturb the ERR signaling pathways could provide valuable information for potential therapeutic or preventive measures in the treatment of metabolic disease. To differentiate true ERR antagonists or agonist from cytotoxic substances, the assay is multiplexed with cell viability assay.
Tox21 Assay Protocol Summary:
The ERR cells were dispensed at 2,000 cells/5 ul/well in 1536-well white plates using a Multidrop dispenser. After the assay plates were incubated at a 37 C/5% CO2 incubator for 6 hours, 23 nL of compounds dissolved in DMSO, positive and negative controls or DMSO only was transferred to the assay plate by a pin tool. The plates were incubated at 37 C for 17.5 hours. 1 ul/well of CellTiter-Fluor reagent was added into the assay plates using a Flying Reagent Dispenser. After 30-minute incubation at 37 C/5% CO2, the fluorescence intensity in the plates was measured using a ViewLux plate reader.
% is scaled to controls: 0 for no effect and ±100 for the full control effect; potency is read from the fitted curve at half-maximal effect.

SMILES | viability change, negative = cytotoxic | Potency
C=C/C=C/C=C/CCCCC | -1.2% [at 19 µM] (inactive) | 
Cc1cnccn1 | -2.5% (inactive) | 
CSc1c(Cl)c(Cl)c(Cl)c(Cl)c1Cl | -1.24% (inactive) | 
O=C(O)CC(=O)O | 1.78% (inactive) | 
CCc1ccc(C)nc1 | 1.34% (inactive) | 
C/C=C/C(=O)C1=C(C)CCCC1(C)C | 0.266% (inactive) | 
CCc1cccc(C)c1 | -1.41% (inactive) | 
CCCCCCCCCCCCCCCC | -0.433% (inactive) | 
Oc1ccc(-c2ccccc2)c(Cl)c1 | 0.622% (inactive) | 
COc1ccc(C#N)cc1 | 0.218% (inactive) | 
CCCC(C)CCC(C)=O (stereo not given) | 1.2% (inactive) | 
O=C1c2c(O)ccc([N+](=O)[O-])c2C(=O)c2c([N+](=O)[O-])ccc(O)c21 |  | 27.1 µM (active)
C[C@H]1O[C@@H](O[C@H]2[C@@H](O)C[C@H](O[C@H]3[C@@H](O)C[C@H](O[C@H]4CC[C@@]5(C)[C@H](CC[C@@H]6[C@@H]5C[C@@H](O)[C@]5(C)[C@@H](C7=CC(=O)OC7)CC[C@]65O)C4)O[C@@H]3C)O[C@@H]2C)C[C@H](O)[C@@H]1O |  | 86.4 nM (active) and 95.8 nM (active)
O=C1c2c(O)ccc(O)c2C(=O)c2c(NCCNCCO)ccc(NCCNCCO)c21 |  | 3.35 µM (active)
O=C(Nc1ccc(Cl)cc1)Nc1ccc(Cl)c(C(F)(F)F)c1 |  | 11.9 µM (active)
CCO[Si](C)(C)OCC | 0.456% (inactive) | 
Cn1cnc2ncnc(N)c21 | 5.24% [at 42.5 µM] (inactive) | 
CCCCCCCCCCCCCOP(=O)(O)O | 0.208% (inactive) | 
COC(=O)[C@]1(C)CCC[C@@]2(C)[C@H]1CC=C1C=C(C(C)C)CC[C@@H]12 | -2.28% (inactive) | 
CCCCNc1c(C(=O)OCC)c(C)nc2c1cnn2CC | -13.1% [at 42.5 µM] (inactive) | 

SMILES | viability change, negative = cytotoxic | Potency
CN(C)CCCN1c2ccccc2Sc2ccc(C(F)(F)F)cc21 |  | 29.8 µM (active)
Cc1cccc(Br)c1 | 0.25% (inactive) | 
C=CC(=O)OCCOCC(CC)(COCCOC(=O)C=C)COCCOC(=O)C=C |  | 16 µM (active)
CCCCCCCCCCCC(=O)N(CC)CC | 2.89% (inactive) | 
CN(C)CCOC(c1ccccc1)c1ccccc1 (tested in a mixture with another compound) | -9.67% (inactive) | 
Cc1cc2c(C(C)C)c(O)c(O)c(C=O)c2c(O)c1-c1c(C)cc2c(C(C)C)c(O)c(O)c(C=O)c2c1O |  | 13.3 µM (active)
CCC1(c2cnc[nH]2)Cc2ccccc2C1 | -1.71% [at 42.5 µM] (inactive) | 
CCCCCCOc1ccc(O)cc1 |  | 27.3 µM (active)
CC1=CP(=O)(c2ccccc2)CC1 (stereo not given) | -4% (inactive) | 
O=C1NCN(c2ccccc2)C12CCN(CCCC(c1ccc(F)cc1)c1ccc(F)cc1)CC2 |  | 26.6 µM (active)
CC(C)=CCCC(C)CCOC(=O)C(C)C (stereo not given) | -0.762% (inactive) | 
CCCCCCCOC(=O)c1ccccc1C(=O)OCCCCCCC | 6.42% (inactive) | 
CCOB(OCC)OCC | 1.8% (inactive) | 
C1CC(COCC2CO2)CCC1COCC1CO1 (stereo not given) | -4.23% (inactive) | 
O=C(O)CCCCCCC(=O)O | -1.05% (inactive) | 
CC(=O)O[C@@H]1C[C@@H]2CC[C@@]1(C)C2(C)C | -0.624% (inactive) | 
C=CC(=O)OCCC#N | 0.244% (inactive) | 
O=C1C=CC(=O)N1c1ccccc1 |  | 43.3 µM (active)
CC(=O)C=O | 1.91% (inactive) | 
Brc1ccccc1-c1ccccc1 | 0.729% (inactive) | 
